The results in this text go back to the supplement of paper PMC4840960.

Where a name gives a salt, the structure may show the parent alone. ± gives the standard deviation of the averaged measurements.

The test system of assay [1] is E18 rat cortical neuron-glia co-culture. As to the kind of experiment: fiber score / MBP score (myelination specific beyond OL differentiation) (ratio); higher = more myelination-specific MBP alignment. To be noted: treatment time: 8 days (DIV5-DIV13). In outline:
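Library compounds were applied at 1 or 5 µM in myelination medium, DIV5 to DIV13, to primary E18 rat cortical co-cultures grown at 20,000 cells/well in 96-well plates. After 4 % paraformaldehyde fixation and MBP/Olig2/DAPI immunostaining, four 10X fields per well in duplicate wells were scored. Each value is continuous MBP fiber length per Olig2+ nucleus divided by thresholded MBP area × intensity per Olig2+ nucleus.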

For assay [2] the test system is unchanged. Briefly: myelination (MBP fiber length per Olig2+ nucleus), % of 1 µM DAPT response (DMSO = 0) (% of DAPT); higher = more myelination, active = 50 or more. The following applies: treatment time: 8 days (DIV5-DIV13). The method, boiled down:
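Library compounds at 1 or 5 µM in myelination medium were applied from DIV5 to DIV13 to papain-dissociated E18 rat cortical co-cultures seeded at 20,000 cells/well on poly-d-lysine/laminin 96-well plates. Fixed cells (4 % paraformaldehyde) were immunostained for MBP and Olig2 with DAPI, and four 10X fields were analysed in each duplicate well. Continuous straight MBP fiber length per Olig2+ nucleus was set to 0 for 0.1 % DMSO and to 100 for a 1 µM positive control.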

`C[C@]12CCC(=O)C=C1CC[C@@H]1[C@@H]2CC[C@@]2(C)[C@H]1CC[C@]2(O)C(=O)CO` [Cortodoxone]: the figures for the “fiber score / MBP score” value in assay [1] (1 µM) and in assay [1] (5 µM) were 0.514 and 0.781, respectively. The results for the myelination in assay [2] (1 µM) and in assay [2] (5 µM) were -16.7 (inactive) and -9 (inactive), respectively.

In the case of `Cc1ccc(C)c(OCCCC(C)(C)C(=O)O)c1` [Gemfibrozil], the “fiber score / MBP score” value in assay [1] (1 µM) was found to be 0.476; in assay [1] (5 µM), 0.995. The myelination is -13.7 (inactive) in assay [2] (1 µM) and -7.17 (inactive) in assay [2] (5 µM).

Turning to `COc1cc(Cc2cnc(N)nc2N)cc(OC)c1OC` [Trimethoprim], the “fiber score / MBP score” value in assay [1] (1 µM) is 0.828; in assay [1] (5 µM), 1.18. Also, the results for the myelination in assay [2] (1 µM) and in assay [2] (5 µM) were -9.76 (inactive) and 5.27 (inactive), respectively.

For the molecule `CC(C)(C)C(O)/C=C/c1ccc2c(c1)OCO2` (centres undefined) [Stiripentol], the results for the “fiber score / MBP score” value in assay [1] (1 µM) and in assay [1] (5 µM) were 0.738 and 0.84, respectively. The results for the myelination in assay [2] (1 µM) and in assay [2] (5 µM) were -11.3 (inactive) and -6.09 (inactive), respectively.

Turning to `NS(=O)(=O)c1cc2c(cc1C(F)(F)F)NCNS2(=O)=O` [Hydroflumethiazide], the entries for the “fiber score / MBP score” value in assay [1] (1 µM) and in assay [1] (5 µM) were 0.948 and 0.763, respectively. Besides, the results for the myelination in assay [2] (1 µM) and in assay [2] (5 µM) were -2.17 (inactive) and -13.7 (inactive), respectively.

`CC(Cc1ccccc1)(NC(=O)CN)c1ccccc1` (centres undefined) [Remacemide]: the results for the “fiber score / MBP score” value in assay [1] (1 µM) and in assay [1] (5 µM) were 0.793 and 0.749, respectively. Moreover, the myelination in assay [2] (1 µM) is -12.4 (inactive); in assay [2] (5 µM), -7.33 (inactive).

For the molecule `C[C@]12CCC(=O)C=C1CC[C@@H]1[C@@H]2[C@@H](O)C[C@@]2(C)[C@H]1CC[C@]2(O)C(=O)COC(=O)CCC(=O)O` [Cortisol succinate], the “fiber score / MBP score” value in assay [1] (1 µM) is 0.943; in assay [1] (5 µM) it was 1.41. For the same molecule, the myelination was 0.996 (inactive) in assay [2] (1 µM) and 17.9 (inactive) in assay [2] (5 µM).

For the molecule `Fc1ccc([C@@H]2CCNC[C@H]2COc2ccc3c(c2)OCO3)cc1` [Paroxetine], the entries for the “fiber score / MBP score” value in assay [1] (1 µM) and in assay [1] (5 µM) were 0.8051 ± 0.003 and 1.08 ± 0.16, respectively. In addition, the myelination is -13.8 (inactive) in assay [2] (1 µM) and 3.71 (inactive) in assay [2] (5 µM).

For the molecule `CN1CCCCC1CCN1c2ccccc2Sc2ccc([S+](C)[O-])cc21` (centres undefined) [Mesoridazine], the “fiber score / MBP score” value in assay [1] (1 µM) is 0.531; in assay [1] (5 µM) it was 0.747. The myelination is -39.6 (inactive) in assay [2] (1 µM) and -20.4 (inactive) in assay [2] (5 µM).

For the molecule `OCCOCCN1CCN(C(c2ccccc2)c2ccc(Cl)cc2)CC1` (centres undefined) [Hydroxyzine pamoate salt], the “fiber score / MBP score” value in assay [1] (1 µM) turned out to be 0.154; in assay [1] (5 µM), 0.28. Besides, the myelination in assay [2] (1 µM) is -6.65 (inactive); in assay [2] (5 µM), -24.4 (inactive).

In the case of `NC1CCN(c2nc3c(cc2F)c(=O)c(C(=O)O)cn3-c2ccc(F)cc2F)C1` (centres undefined) [Tosufloxacin], the “fiber score / MBP score” value turned out to be 0.855 in assay [1] (1 µM) and 0.665 in assay [1] (5 µM). Moreover, the myelination is -12.3 (inactive) in assay [2] (1 µM) and -14.4 (inactive) in assay [2] (5 µM).
